PrP UTR inh = suppresses PrP 5' UTR mRNA reporter expression; cell-based PrP 5' UTR mRNA reporter, plate reader; inhibition, % (test concentration not listed); 340,000 tested, 0.35% active; in the data active = inhibition above about 52%; note: 0 = median of the neutral control wells
CCHF vOTU inh-1 = CCHFV vOTU protease inhibition. Pep-AMC fluorescence. inhibition, % at 11.5 µM. 370,000 tested, 0.55% active; note: 0% = vehicle wells with enzyme and 100% = no enzyme wells
PrPC TRFRET = reduces human prion protein on the cell surface. P04156. cell surface PrPC, TR-FRET read-out. inhibition, % at 13.8 µM. 370,000 tested, 0.43% active. AID 720596; in the data active = inhibition above about 24%; note: 0% = median of the test wells and 100% = reference compound wells
SARS 3CLpro inh = SARS-CoV 3CLpro protease inhibition. recombinant SARS-CoV 3CLpro, quenched FRET peptide cleavage. inhibition, % at 6 µM. 290,000 tested, 0.14% active. AID 1706; in the data active = inhibition above about 12%
CCHF vOTU inh-2 = confirmation of CCHF virus vOTU protease inhibitors | inhibition, % at 11.5 µM | Recombinant CCHFV vOTU, Pep-AMC fluorescence | AID 686976 | 1,900 tested, 17% active | shares compounds with CCHF vOTU inh-1
The depositor's hits bear a star; . = no result shown; ! = repeats disagree. Compounds with a hit are over-represented: about 1.3% of the library has one in this group of screens. Cut-off read from the data, not from the text of the source, unless noted: active = inhibition above about 30%; inactive = the rest.

SMILES	PrP UTR inh	CCHF vOTU inh-1	PrPC TRFRET	SARS 3CLpro inh	CCHF vOTU inh-2
COc1ccc(NS(=O)(=O)c2ccc3c(c2)NC(=O)CCS3)cc1Cl	-5	5	23	-4	.
CSCC(=O)NC1CCCc2c1cnn2-c1cc(F)cc(F)c1 (stereo unspecified)	-35	30*	2	2	-26
O=c1oc2ccccc2c(Nc2cc3ccccc3cc2O)c1[N+](=O)[O-]	-52	30*	2	4	-10
CN(CC(=O)Nc1ccc(Cl)c(C(F)(F)F)c1)C(=O)CC1Sc2ccccc2NC1=O (stereo unspecified)	-14	33*	13	3	-16
S=C(Nc1ccc2nsnc2c1)N1CCCCCC1	-33	36*	-11	-1	97*
O=C1NC[C@@H]2CCCN2C1=O	.	-6	4	.	.
COc1ccc(NC2=C(NC(C)=O)C(=O)c3ccccc3C2=O)cc1	-21	4	-67	-2	.
CCOC(=O)N1CCN(C2=C(NS(=O)(=O)c3ccc(C)cc3)C(=O)c3ccccc3C2=O)CC1	-21	82*	-55	0	81*
COc1ccc(/C=C2/C(=O)N(Cc3ccco3)C(=O)N(C(C)C)C2=O)cc1	-18	14	2	8	.
CCOC(=O)C1C(=O)CC(O)(c2ccccc2)CC1c1ccccc1 (stereo unspecified)	-5	2	6	6	.
COc1ccccc1OCC(=O)Nc1ccc2c(c1)C(=O)N(CC1CCCO1)C2=O (stereo unspecified)	-23	-2	-10	2	.
O=C1C(Cl)=C(NCc2ccco2)C(=O)c2ccccc21	-51	107*	-19	.	81*
CC1=CCC(C(=O)O)(C(=O)N/N=C/c2cccs2)C(c2ccc(F)cc2)C1 (stereo unspecified)	-4	6	-4	0	.
CC1(C)CC(=O)C(=Cc2cn(-c3ccccc3)nc2-c2ccccc2)C(=O)C1	.	-1	10	.	.
Cc1ccccc1-c1cc2c(nn1)-c1ccccc1C2=O	-42	96*	-18	5	94*
CCCCn1c(NS(=O)(=O)c2ccc(C)cc2)c(C(=O)OCC)c2nc3ccccc3nc21	-21	95*	4	-3	-98
NC(=O)COC(=O)c1ccc(Cl)c(S(=O)(=O)N(Cc2ccccc2)c2ccc(Cl)cc2)c1	-33	2	2	1	.
CC(=O)NS(=O)(=O)c1ccc(Nc2ccc([N+](=O)[O-])c3nonc23)cc1	-4	30*	-51	-2	13
Cc1ccc2[nH]c3c(c2c1)CN(C(=O)CN1CCN(c2cccc(C)c2C)CC1)CC3	-16	16	-12	4	.
Cc1ccccc1SCC(=O)NNC(=O)c1ccccc1O	-4	39*	2	-3	-12
CC[n+]1c(-c2ccccc2)c2cc(N)ccc2c2ccc(N)cc21	-16	91*	-19	.	90*
CCCCOCC1CN(CCCC)S(=O)(=O)c2c(F)cccc2O1 (stereo unspecified)	.	15	2	.	.
O=C1CCCc2c1cc(-c1ccccc1)n2-c1ccccc1	-22	0	2	3	.
CCC(=O)N(C1=C(NC(C)C)C(=O)c2ccccc2C1=O)C(C)C	-21	47*	-30	-3	31*
FC(F)(F)c1ccc(CNCCc2ccc3c(c2)OCO3)cc1	-25	30*	2	-3	-14
SMILES	PrP UTR inh	CCHF vOTU inh-1	PrPC TRFRET	SARS 3CLpro inh	CCHF vOTU inh-2
CCCC(=O)NC1=C(Cl)C(=O)c2ccccc2C1=O	-33	93*	10	.	83*
COc1cccc(C(Nc2ccccn2)c2oc(CO)cc(=O)c2O)c1 (stereo unspecified)	-9	13	4	6	.
CC1CCN(C(=O)c2ccc(CNS(=O)(=O)c3ccc(C(C)(C)C)cc3)cc2)CC1	-16	33*	7	.	-2
O=C1NC(=S)S/C1=C\c1cc(Cl)cc(Cl)c1O	-22	30*	3	.	23
S=c1nc(C2COc3ccccc3O2)[nH][nH]1 (stereo unspecified)	-51	7	-10	2	.
CC(C)(C)NCCOCCOc1ccccc1-c1ccccc1	-15	9	0	-5	.
Cc1nc2ccc(C(=O)Nc3ccccc3Cl)cc2s1	-45	12	-1	1	.
C[C@H]1CN([C@@H](C)CO)C(=O)c2cc(Br)cnc2O[C@H]1CN(C)C(=O)c1cnccn1	.	-5	-2	.	.
Cc1nc(-[n+]2nc(-c3ccncc3)nn2-c2ccccc2)sc1C	.	44*	-3	.	-4
Cc1cc(=O)c2c(o1)C(=O)c1occc1C2=O	-14	106*	-18	.	48*
CCOC(=O)[C@]12CCCC=C1N(Cc1ccc(Cl)cc1Cl)C(=O)[C@H](CC(=O)NCCc1ccccc1OC)C2	.	30*	-1	.	-2
COc1ccc(CNc2ccc3cn[nH]c3c2)c(OC)c1OC	-35	40*	-6	3	-18
O=C(Cn1cnc2sc3c(c2c1=O)CCCC3)NCC(=O)Nc1c(F)cc(F)cc1Br	-6	6	-4	-3	.
CCOCCCn1c(N)c(C(=O)Nc2sc3c(c2C(=O)OC)CCCC3)c2nc3ccccc3nc21	-9	31*	-12	-3	-5
O=c1c(=Nc2ccccc2O)c(=O)c2ccccc12	-72	49*	-7	3	-1
COC(=O)[C@]12C[C@H](CC(=O)NCCCCc3ccccc3)C(=O)N(Cc3ccc(Cl)cc3Cl)C1=C[C@H](C1CCCC1)O[C@@H]2C	.	21	0	.	.
Cc1ccc(S(=O)(=O)Nc2nc3c(s2)C(=O)CC(C)(C)C3)cc1	-16	30*	-1	-7	-11
O=[N+]([O-])c1ccc(Nc2ccccc2)c2nonc12	0	7	-30	0	.
O=C1Cc2ccccc2C(=O)N1OCc1ccc(Cl)cc1Cl	-25	36*	-2	-3	-3
C=CCOc1c(Cl)cc(CNc2ccc(N(C)C)cc2)cc1OC	-41	69*	-11	3	-6
O=C(COC(=O)COc1ccccc1Cl)Nc1ccccc1OC(F)F	-1	33*	-4	0	-3
O=C1C(=NO)CCc2ccccc21	-35	69*	-11	.	82*
Cc1ccc(C(=O)COC(=O)C2CCC2)cc1	-22	.	.	5	.
CNS(=O)(=O)c1ccc(NC(=O)c2cnn3c(C(F)F)cc(-c4ccccc4)nc23)cc1	-7	2	1	-2	.

High-throughput results: PubChem, several laboratories
